# Results reported in PubChem BioAssay.
# Records with an inconclusive call do not appear. The source made the active and inactive calls.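 How the source made its calls, unless noted: active means normalized viability below 100% at a tested concentration; inactive means the rest.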
# Assays:
# [1] = growth inhibition of DIPG glioma cells, dose response, cell-based, JHH-DIPG-1, MIPE4.0, CellTiter-Glo, qHTS (AID 1347062; cut-off not given, nearly all actives have AC50 up to about 27 µM;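 on AC50: cells exposed to compound for two days before readout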); details: JHH-DIPG-1 viability, CellTiter-Glo ATP luminescence
# [2] = growth inhibition of DIPG glioma cells, dose response, cell-based, SU-DIPG-IV, MIPE4.0, CellTiter-Glo, qHTS (AID 1347063; cut-off not given, nearly all actives have AC50 up to about 30 µM;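 further: compound exposure lasted 48 hours before the viability readout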); details: SU-DIPG-IV viability, CellTiter-Glo ATP luminescence
# [3] = growth inhibition of DIPG glioma cells, dose response, cell-based, SU-DIPG-XIII, MIPE5.0, CellTiter-Glo, qHTS (AID 1347064; cut-off not given, nearly all actives have AC50 up to about 23 µM;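 on AC50: cells exposed to compound for 48 hours before the viability read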); details: SU-DIPG-XIII viability, CellTiter-Glo ATP luminescence
# [4] = SU-DIPG-VI glioma cell viability, MIPE4.0 library, CellTiter-Glo luminescence, qHTS (AID 1347066; cut-off not given, nearly all actives have AC50 up to about 30 µM;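 further: cells exposed to compound for 48 hours before readout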); details: CellTiter-Glo ATP luminescence
# [5] = JHH-DIPG-1 glioma cell viability, MIPE5.0 library, CellTiter-Glo luminescence, qHTS (AID 1347067; cut-off not given, nearly all actives have AC50 up to about 26 µM;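 further: cells exposed to compound for 48 hours before readout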); details: JHH-DIPG-1 glioma viability, CellTiter-Glo ATP luminescence
# [6] = SU-DIPG-XXV glioma cell viability, MIPE5.0 library, qHTS (AID 1347068; cut-off not given, nearly all actives have IC50 up to about 30 µM;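 on IC50: cells exposed to compound for 48 hours before viability readout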)
# [7] = viability loss in pontine glioma line – cell-based, SU-DIPG-XXV, MIPE5.0, CellTiter-Glo, qHTS, dose response (AID 1347065; cut-off not given, nearly all actives have AC50 up to about 26 µM;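 further: cells exposed to compound for 48 hours before ATP readout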); details: CellTiter-Glo ATP luminescence
# [8] = modifiers of HSF1 nuclear foci, imaging, Selleck Cancer Library (AID 1347162; in the data active means plate-normalised HSF1 focus index below about 0.46); details: human cells, at 10 µM; SSMD: measured here: HSF1 foci SSMD mean; cell count: measured here: cell number; plate-normalised HSF1 focus index: stronger effect = lower value
# [9] = sensitizers of A549 cells to miR-34 induction, primary screen, imaging, A549 dox-inducible miR-34, nuclei and caspase counts (AID 1347080;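 active means compounds whose cell count with miR-34 switched on is under 0.7 times the count with it off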); details: A549 miR-34 inducible, Hoechst nuclei count, 48 h
# [10] = survival rescue of mitochondrial mutant cells in low glucose, primary screen, MELAS cybrids, Rieske KO mouse fibroblasts, CellTiter-Glo (AID 1508586;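 active means mean z-score across replicates of 1.96 or higher in either the MELAS or the Rieske mutant cell line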;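 further: z relative to plate mean and SD of compound and empty wells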)
# [11] = ovarian cancer cell viability with rucaparib, profiling panel, oncology-focused library, rucaparib conditional (AID 1508598); details: patient-derived ovarian cancer cells, CellTiter-Glo viability, 144 h, stronger effect = lower value
smiles,measurement,setting,value
CCn1c(=O)c2c(nc(/C=C/c3ccc(OC)c(OC)c3)n2C)n(CC)c1=O,outcome,[1],inactive
same,outcome,[2],inactive
same,outcome,[3],inactive
same,outcome,[4],inactive
same,outcome,[5],inactive
same,outcome,[6],inactive
Cc1cn2cc(C(=O)N(C)CCO)cc(N[C@@H]3CCOc4cccc(C)c43)c2n1,outcome,[1],inactive
same,outcome,[2],inactive
same,outcome,[3],inactive
same,outcome,[4],inactive
same,outcome,[5],inactive
same,outcome,[6],inactive
Cn1cc(-c2ccncc2)c(-c2ccc(OCc3ccc4ccccc4n3)cc2)n1,outcome,[1],inactive
same,outcome,[2],inactive
same,AC50,[7],23500 nM (active)
same,outcome,[4],inactive
same,outcome,[6],inactive
Cn1cc(-c2[nH]c3cc(NC(=O)[C@H](N)C4CCCCC4)cc4c3c2C=NNC4=O)cn1,AC50,[1],418 nM (active)
same,AC50,[2],1180 nM (active)
same,AC50,[3],2090 nM (active)
same,AC50,[7],1180 nM (active)
same,AC50,[5],16600 nM (active)
same,IC50,[6],4680 nM (active)
same,SSMD,[8],-1.12
same,cell count,[8],6990
same,plate-normalised HSF1 focus index,[8],0.932 (inactive)
Cc1ccccc1C(C(=O)NC1CCCC1)N(C(=O)Cn1cnc2ccccc21)c1cccc(F)c1 (configuration not stated),outcome,[1],inactive
same,outcome,[2],inactive
C[C@@H]1C/C=C/C=C/C=C/C=C/[C@@H](O[C@@H]2O[C@H](C)[C@@H](O)[C@H](N)[C@@H]2O)C[C@@H]2O[C@](O)(C[C@@H](O)C[C@@H]3O[C@H]3/C=C/C(=O)O1)C[C@H](O)[C@H]2C(=O)O,outcome,[1],inactive
CC1(O)CC(c2nc(-c3ccc4ccc(-c5ccccc5)nc4c3)c3c(N)nccn23)C1 (configuration not stated),AC50,[1],1480 nM (active)
same,AC50,[2],14800 nM (active)
same,AC50,[3],590 nM (active)
same,AC50,[7],332 nM (active)
same,AC50,[4],332 nM (active)
same,AC50,[5],11800 nM (active)
same,outcome,[6],inactive
same,fold change,"[9]; stronger effect = lower value, cell number ratio, induced over uninduced",1.03 (inactive)
same,fold change,[9]; measured here: relative caspase fold change +Dox/-Dox,0.898
same,cell count,"[9]; measured here: total cells with miR-34 induction, stronger effect = lower value",2240
same,cell count,[9]; measured here: total cells without miR-34 induction,2180
same,SSMD,[8],1.94
same,cell count,[8],6580
same,plate-normalised HSF1 focus index,[8],1.1 (inactive)
same,z-score,"[10]; MELAS cybrid survival, CellTiter-Glo 48 h, stronger effect = higher value",-0.422 (inactive)
same,z-score,"[10]; Rieske KO mouse fibroblast survival, CellTiter-Glo 72 h",0.283
same,viability,"[11]; at 0.000305 µM, OCI-C5x cells, with rucaparib 10 µM, 100% = cells with rucaparib alone",114% (inactive)
same,viability,"[11]; at 0.000305 µM, OCI-C5x cells, without rucaparib",139% (inactive)
same,viability,"[11]; at 0.000305 µM, OCI-P5x cells, with rucaparib 20 µM, 100% = cells with rucaparib alone",109% (inactive)
same,viability,"[11]; at 0.000305 µM, OCI-P5x cells, without rucaparib",106% (inactive)
same,viability,"[11]; at 0.00122 µM, OCI-C5x cells, with rucaparib 10 µM, 100% = cells with rucaparib alone",121% (inactive)
same,viability,"[11]; at 0.00122 µM, OCI-C5x cells, without rucaparib",130% (inactive)
same,viability,"[11]; at 0.00122 µM, OCI-P5x cells, with rucaparib 20 µM, 100% = cells with rucaparib alone",104% (inactive)
same,viability,"[11]; at 0.00122 µM, OCI-P5x cells, without rucaparib",104% (inactive)
same,viability,"[11]; at 0.00488 µM, OCI-C5x cells, with rucaparib 10 µM, 100% = cells with rucaparib alone",111% (inactive)
same,viability,"[11]; at 0.00488 µM, OCI-C5x cells, without rucaparib",124% (inactive)
same,viability,"[11]; at 0.00488 µM, OCI-P5x cells, with rucaparib 20 µM, 100% = cells with rucaparib alone",99.9% (active)
same,viability,"[11]; at 0.00488 µM, OCI-P5x cells, without rucaparib",105% (inactive)
same,viability,"[11]; at 0.0195 µM, OCI-C5x cells, with rucaparib 10 µM, 100% = cells with rucaparib alone",115% (inactive)
same,viability,"[11]; at 0.0195 µM, OCI-C5x cells, without rucaparib",127% (inactive)
same,viability,"[11]; at 0.0195 µM, OCI-P5x cells, with rucaparib 20 µM, 100% = cells with rucaparib alone",104% (inactive)
same,viability,"[11]; at 0.0195 µM, OCI-P5x cells, without rucaparib",106% (inactive)
same,viability,"[11]; at 0.0781 µM, OCI-C5x cells, with rucaparib 10 µM, 100% = cells with rucaparib alone",114% (inactive)
same,viability,"[11]; at 0.0781 µM, OCI-C5x cells, without rucaparib",133% (inactive)
same,viability,"[11]; at 0.0781 µM, OCI-P5x cells, with rucaparib 20 µM, 100% = cells with rucaparib alone",101% (inactive)
same,viability,"[11]; at 0.0781 µM, OCI-P5x cells, without rucaparib",113% (inactive)
same,viability,"[11]; at 0.313 µM, OCI-C5x cells, with rucaparib 10 µM, 100% = cells with rucaparib alone",133% (inactive)
same,viability,"[11]; at 0.313 µM, OCI-C5x cells, without rucaparib",57.9% (active)
same,viability,"[11]; at 0.313 µM, OCI-P5x cells, with rucaparib 20 µM, 100% = cells with rucaparib alone",88.6% (active)
same,viability,"[11]; at 0.313 µM, OCI-P5x cells, without rucaparib",96% (active)
same,viability,"[11]; at 1.25 µM, OCI-C5x cells, with rucaparib 10 µM, 100% = cells with rucaparib alone",145% (inactive)
same,viability,"[11]; at 1.25 µM, OCI-C5x cells, without rucaparib",134% (inactive)
same,viability,"[11]; at 1.25 µM, OCI-P5x cells, with rucaparib 20 µM, 100% = cells with rucaparib alone",41.3% (active)
same,viability,"[11]; at 1.25 µM, OCI-P5x cells, without rucaparib",66.2% (active)
same,viability,"[11]; at 5 µM, OCI-C5x cells, with rucaparib 10 µM, 100% = cells with rucaparib alone",168% (inactive)
same,viability,"[11]; at 5 µM, OCI-C5x cells, without rucaparib",153% (inactive)
same,viability,"[11]; at 5 µM, OCI-P5x cells, with rucaparib 20 µM, 100% = cells with rucaparib alone",7.72% (active)
same,viability,"[11]; at 5 µM, OCI-P5x cells, without rucaparib",32.8% (active)
